# Source: PubChem (National Center for Advancing Translational Sciences (NCATS))
# Shown are actives, neighbours in structure and some others; about 2.6% of the full set was active somewhere.
# AmpC det inh = inhibitors of E. coli AmpC beta-lactamase with detergent. P00811. 71,000 compounds, 0.09% hits. purified AmpC, nitrocefin hydrolysis with detergent. Potency, µM (top dose mostly 28.7 µM), for the others: at the top dose activity change, negative = inhibition; active means well fitted curve in the direction sought with a large enough effect; inconclusive means small, poorly fitted or top-dose-only effect; further: on the % scale 0 is the no-effect control and ±100 the full control effect
# Target sequence (P00811 whole entry, looked up): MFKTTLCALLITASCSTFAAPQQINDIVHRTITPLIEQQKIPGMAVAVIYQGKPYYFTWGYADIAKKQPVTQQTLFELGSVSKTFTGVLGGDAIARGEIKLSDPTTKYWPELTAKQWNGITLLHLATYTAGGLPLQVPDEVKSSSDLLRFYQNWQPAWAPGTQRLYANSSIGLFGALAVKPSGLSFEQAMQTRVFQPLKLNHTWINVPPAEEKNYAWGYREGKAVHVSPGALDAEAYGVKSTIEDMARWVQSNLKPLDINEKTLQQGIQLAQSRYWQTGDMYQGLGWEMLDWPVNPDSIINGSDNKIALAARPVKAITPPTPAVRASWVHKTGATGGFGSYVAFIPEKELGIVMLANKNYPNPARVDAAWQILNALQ
#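 E. coli AmpC (5.3 nM) in 20 mM phosphate pH 7.0 with 0.01% Triton X-100, preincubated 15 min RT with compound; nitrocefin (2 uL of 800 uM stock) hydrolysis followed by 480 nm absorbance every 20 s over 4 min.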
# AmpC inh no det = AmpC beta-lactamase inhibition, detergent-free assay; AmpC nitrocefin hydrolysis, absorbance 480 nm, no detergent; Potency, µM (highest dose often 28.7 µM), inactives show top-dose activity change, negative = inhibition; 71,000 compounds, 1.8% hits; further: % of control where 0% means no effect
#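 AmpC, 20 mM phosphate pH 7.0; 15 min cpd preinc, RT; start with nitrocefin (800 uM stock); A480 kinetic read, 20 s intervals, 4 min. No-enzyme wells = negative control.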
# Prx2 Sm inh = blocks S. mansoni peroxiredoxin 2 enzymatic activity; S. mansoni Prx2 activity coupled to TGR/GSH (TGR is thioredoxin glutathione reductase), NADPH fluorescence loss, qHTS; Potency, µM; 65,000 compounds, 0.07% hits; AID 448
#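 Prx2 inhibition was measured as reduced NADPH consumption when electrons flowed from NADPH through TGR and glutathione to Prx2 and H2O2. Plates were read kinetically over 8 min; enzyme reagents were held at 4 deg C during dispensing.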
# LT uptake inh = blocks cellular internalization of anthrax lethal toxin. Cells, anthrax lethal toxin internalization, FRET ratio (460/530). Potency, µM (doses to about 40 µM), inactives show top-dose activity change, negative = inhibition, most hits filed as inhibitors. 70,000 compounds, 0.67% hits; further: on the % scale 0 is the no-effect control and ±100 the full control effect; nearly all actives have a fitted effect of over 50% in size
# The depositor's hits bear a star; ? = inconclusive; . = no result given; ! = not confirmed by another sample; [ ] = remark or other dose. Unless noted, the call rests on the fitted dose curve. Potency means the concentration at half of the fitted maximal effect.
SMILES,AmpC det inh,AmpC inh no det,Prx2 Sm inh,LT uptake inh
CC1CCN(S(=O)(=O)c2ccc3c(c2)oc(=O)n3CC(=O)NCc2ccc3c(c2)OCO3)CC1,4.1%,3.98µM*,>57,?
CCOc1ccc(-c2n[nH]c(C)c2Oc2ccccc2OC)c(O)c1,-3.8%,-6.6%,>57,-30.6%
CCN(CC)S(=O)(=O)c1ccc(NC2c3ccccc3C(=O)N2Cc2ccc3c(c2)OCO3)cc1 (configuration not stated),15.2%,3.98µM*[single pt active],>57,?
CC1(C)CCC(C)(C)c2c1ccc(O)c2Cc1c(O)ccc2c1C(C)(C)CCC2(C)C,-1.7%[5.75 µM],-29.4%[5.75 µM],>57,?
O=C(NCc1ccc2c(c1)OCO2)C1CCCN(S(=O)(=O)c2cccnc2)C1 (configuration not stated),12.2%,3.98µM*[single pt active],>57,-10.5%
COc1c2ccoc2nc2c(OC)c(OC[C@H](O)C(C)(C)O)ccc12,-4.2%,8.6%,>57,12.6µM*!
C=Cc1ccccc1C=C,9.1%,-2.5%,.,-5.9%
NC(=O)c1ncn([C@@H]2O[C@@H](CO)[C@@H](O)[C@H]2O)c1O,-1.2%,-5.9%,>57,6.0%
O=C(C1CC(c2ccc(F)cc2)=NO1)N1CCCCC1 (configuration not stated),-3.9%,1.0%,>57,6.0%
Cc1ccc(CNC(=O)C2CCCN(S(=O)(=O)c3cccnc3)C2)cc1 (configuration not stated),-2.7%,26.5%,>57,-8.7%
O=C(O)CCCC[C@@H]1SC[C@H]2NC(=O)N[C@H]12,-0.9%,11.1%,>57,?
COCCNC(=O)CS(=O)Cc1nc(-c2ccc(OC)cc2)oc1C (configuration not stated),11.9%,3.16µM*,>57,-5.9%
CC(=O)c1cc2c(cc1NC(=O)CN1CCN(C(=O)c3ccco3)CC1)OCO2,10.9%,3.98µM*[single pt active],>57,-6.2%
N=C(N)SCCN1CCCCC1,-3.8%[5.75 µM],-0.2%[5.75 µM],>57,3.3%[8 µM]
OC[C@@H]1O[C@@H](n2cnc3c(NCCc4ccccc4)ncnc32)[C@@H](O)[C@H]1O,-0.9%,1.5%,>57,?
Cc1cc(C)n2nc(SCC(=O)Nc3c(C)nn(-c4ccccc4)c3C)nc2n1,-3.7%,22.3%,>57,-6.9%
C=CCn1c(=O)n(CCOC)c(=O)c2sc3ccccc3c21,11.8%,3.98µM*[single pt active],>57,-10.4%
COc1ccc(-c2nc(CS(=O)CC(=O)NCc3ccc4c(c3)OCO4)c(C)o2)cc1 (configuration not stated),14.0%,95.9%,>57,-5.2%
Cn1nc(C(=O)NCCN2CCOCC2)c2ccccc2c1=O,-1.5%,-6.0%,>57,-14.4%
O=c1cc(-c2ccccc2)oc2c1ccc1ccccc12,-1.1%,58.6%,>57,25.1µM*
COc1cc([C@H](O)CO)ccc1O,-1.1%,-11.7%,>57,-7.1%
Cc1cc(C)cc(NS(=O)(=O)c2ccc3[nH]cc(C(=O)NCc4ccco4)c(=O)c3c2)c1,-2.2%,12.6µM*[single pt active],>57,?
COc1ccc(NC(=O)NCCCN2CCc3ccccc3C2)cc1,14.4%,3.98µM*[single pt active],>57,-9.4%
CCOc1ccc(Cn2nnc(C(=O)NCCc3ccccc3)c2N)cc1,10.2%,3.98µM*[single pt active],>57,-6.9%
O=C(O)c1ccccc1-c1c2cc(Br)c(=O)cc-2oc2[c]([Hg])c(O)c(Br)cc12,-3.3%[12.8 µM],-16.8%[12.8 µM],0.0366*,?
SMILES,AmpC det inh,AmpC inh no det,Prx2 Sm inh,LT uptake inh
Cc1cc(NC(=O)CSc2nc3ccccc3c(=O)n2Cc2ccccc2)no1,-2.4%,-19.9%,>57,-8.6%
O=C(NCc1ccco1)c1ccc(CS(=O)(=O)c2cccc(C(F)(F)F)c2)o1,-0.7%,26.0%,>57,11.2%
CCCCOC(=O)Nc1ccc(S(=O)(=O)Nc2cc(C)nc(C)n2)cc1,12.0%,3.16µM*[single pt active],>57,?
N#CC1=C2SCN(c3ccccc3)CN2C(=O)CC1c1c(Cl)cccc1Cl (configuration not stated),7.5%,2.51µM*,.,?
C[C@@H](O)[C@H]1C(=O)N2C(C(=O)O)=C(S[C@@H]3CN[C@H](C(=O)N(C)C)C3)[C@H](C)[C@H]12,-1.3%[12.8 µM],26.8%[12.8 µM],>57,0.501µM*
CCCCCCCCCCCCCCCCOC[C@@H](COCC(F)(F)F)OP(=O)(O)OCO,-9.9%,169.2%,>57,?
Cc1oc(-c2cccc(Cl)c2)nc1CN1CCC(C(=O)NCc2ccco2)CC1,-2.4%,77.4%,>57,?
